Results on 35 sequences are retold here after PMC12820563, “FoxP3 forms a head-to-head dimer in vivo and stabilizes its multimerization on adjacent microsatellites”.

Over roughly 16,000 sequences, “rpm ratio (pull-down/input)” has its median near 0.5; the highest 2% begin near 5.5. The entries come from a sample that favours the highest values as a whole.

The target in the experiment is T1, MBP-FoxP3dN (Mus musculus, UniProt Q99JB6 188-423).
T1 sequence: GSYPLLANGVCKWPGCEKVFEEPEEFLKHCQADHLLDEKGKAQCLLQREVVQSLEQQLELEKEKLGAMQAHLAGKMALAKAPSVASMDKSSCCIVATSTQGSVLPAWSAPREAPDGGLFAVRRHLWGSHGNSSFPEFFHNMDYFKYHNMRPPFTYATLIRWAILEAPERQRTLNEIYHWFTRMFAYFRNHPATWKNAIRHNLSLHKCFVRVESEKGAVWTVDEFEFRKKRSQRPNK
The experiment in a line: PD-seq (MBP pull-down with sequencing); 20 mM Tris-HCl pH 7.5, 100 mM NaCl, 1.5 mM MgCl2, 0.4 uM protein, 0.1 uM dsDNA library, 30 min, room temperature, amylose pull-down; high values mean tight binding. Particulars: protein: recombinant; tags: His6-MBP; chain copies: 2; dsDNA, one strand shown. The gist of the method:
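Binding is the reads-per-million enrichment of pull-down relative to input, pooled across replicates. For this, 0.4 µM His6-MBP-tagged mouse FoxP3 or FoxP1 fragment lacking the N-terminus, made in E. coli, was incubated with 0.1 µM Klenow-filled double-stranded degenerate DNA library for 30 min at room temperature in Tris pH 7.5 buffer with NaCl and MgCl2. Complexes bound to amylose resin were washed three times before proteinase K released the DNA for PCR barcoding and Illumina sequencing.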
“GATGATTGTTCTCCCAGCTGATGAATTGTTCCATTCGAGTAAACAAATTTTCCTAATCTTTCTGTTCAAGCGCCATCTAC”: the binding signal is 0.579 RPM ratio (pull-down/input).

Turning to “GATGATTGTTCTCCCAGCTGATGAATTTTTTTTATCGAGTAAACAAATTTTCCTAATCTTTCTGTTCAAGCGCCATCTAC”, the binding signal was 0.295 RPM ratio (pull-down/input).

On to “GATGATTGTTCTCCCAGCTGATGAATTTCTTAGCTCGAGTAAACAAATTTTCCTAATCTTTCTGTTCAAGCGCCATCTAC”, for which the binding signal was 0.342 RPM ratio (pull-down/input).

Consider “GATGATTGTTCTCCCAGCTGATGAATTTTGCTGTTCGAGTAAACAAATTTTCCTAATCTTTCTGTTCAAGCGCCATCTAC”, for which the binding signal is 5.2 RPM ratio (pull-down/input).

For “GATGATTGTTCTCCCAGCTGATGAATTATTTGTCTCGAGTAAACAAATTTTCCTAATCTTTCTGTTCAAGCGCCATCTAC”, the binding signal was 2.46 RPM ratio (pull-down/input).

On to “GATGATTGTTCTCCCAGCTGATGAATTAAAGCATTCGAGTAAACAAATTTTCCTAATCTTTCTGTTCAAGCGCCATCTAC”, for which the binding signal is 5.57 RPM ratio (pull-down/input).

As to “GATGATTGTTCTCCCAGCTGATGAATTGTCTGTATCGAGTAAACAAATTTTCCTAATCTTTCTGTTCAAGCGCCATCTAC”, the binding signal was 0.624 RPM ratio (pull-down/input).

As for “GATGATTGTTCTCCCAGCTGATGAATTCCGACGATCGAGTAAACAAATTTTCCTAATCTTTCTGTTCAAGCGCCATCTAC”, the binding signal was 0.285 RPM ratio (pull-down/input).

Consider “GATGATTGTTCTCCCAGCTGATGAATTTTGTTATTCGAGTAAACAAATTTTCCTAATCTTTCTGTTCAAGCGCCATCTAC”, for which the binding signal was 7.33 RPM ratio (pull-down/input).

Consider “GATGATTGTTCTCCCAGCTGATGAATTTTGTGCATCGAGTAAACAAATTTTCCTAATCTTTCTGTTCAAGCGCCATCTAC”, for which the binding signal was 2.27 RPM ratio (pull-down/input).

On to “GATGATTGTTCTCCCAGCTGATGAATTTCTGTGTTCGAGTAAACAAATTTTCCTAATCTTTCTGTTCAAGCGCCATCTAC”, for which the binding signal was 0.716 RPM ratio (pull-down/input).

With “GATGATTGTTCTCCCAGCTGATGAATTGTATTTTTCGAGTAAACAAATTTTCCTAATCTTTCTGTTCAAGCGCCATCTAC”, the binding signal is 3.78 RPM ratio (pull-down/input).

On to “GATGATTGTTCTCCCAGCTGATGAATTAAGCATCTCGAGTAAACAAATTTTCCTAATCTTTCTGTTCAAGCGCCATCTAC”, for which the binding signal was 6.6 RPM ratio (pull-down/input).

For the sequence “GATGATTGTTCTCCCAGCTGATGAATTATATGTATCGAGTAAACAAATTTTCCTAATCTTTCTGTTCAAGCGCCATCTAC”, the binding signal is 2.22 RPM ratio (pull-down/input).

With “GATGATTGTTCTCCCAGCTGATGAATTCCCTCATTCGAGTAAACAAATTTTCCTAATCTTTCTGTTCAAGCGCCATCTAC”, the binding signal was 0.325 RPM ratio (pull-down/input).

Regarding “GATGATTGTTCTCCCAGCTGATGAATTTTATATATCGAGTAAACAAATTTTCCTAATCTTTCTGTTCAAGCGCCATCTAC”, the binding signal is 1.65 RPM ratio (pull-down/input).

As to “GATGATTGTTCTCCCAGCTGATGAATTGGTGCATTCGAGTAAACAAATTTTCCTAATCTTTCTGTTCAAGCGCCATCTAC”, the binding signal was 6.97 RPM ratio (pull-down/input).

For “GATGATTGTTCTCCCAGCTGATGAATTTGTTAGCTCGAGTAAACAAATTTTCCTAATCTTTCTGTTCAAGCGCCATCTAC”, the binding signal was 6.55 RPM ratio (pull-down/input).

For “GATGATTGTTCTCCCAGCTGATGAATTCTGGTCGTCGAGTAAACAAATTTTCCTAATCTTTCTGTTCAAGCGCCATCTAC”, the binding signal was 0.464 RPM ratio (pull-down/input).

For “GATGATTGTTCTCCCAGCTGATGAATTTATGATATCGAGTAAACAAATTTTCCTAATCTTTCTGTTCAAGCGCCATCTAC”, the binding signal is 1.11 RPM ratio (pull-down/input).

In the case of “GATGATTGTTCTCCCAGCTGATGAATTTTTGTGGTCGAGTAAACAAATTTTCCTAATCTTTCTGTTCAAGCGCCATCTAC”, the binding signal was 0.472 RPM ratio (pull-down/input).

Regarding “GATGATTGTTCTCCCAGCTGATGAATTTGCATTCTCGAGTAAACAAATTTTCCTAATCTTTCTGTTCAAGCGCCATCTAC”, the binding signal was 6.29 RPM ratio (pull-down/input).

As for “GATGATTGTTCTCCCAGCTGATGAATTGGAACTCTCGAGTAAACAAATTTTCCTAATCTTTCTGTTCAAGCGCCATCTAC”, the binding signal was 0.343 RPM ratio (pull-down/input).

Take “GATGATTGTTCTCCCAGCTGATGAATTGCAGAGTTCGAGTAAACAAATTTTCCTAATCTTTCTGTTCAAGCGCCATCTAC”: the binding signal is 0.781 RPM ratio (pull-down/input).

On to “GATGATTGTTCTCCCAGCTGATGAATTTATTTACTCGAGTAAACAAATTTTCCTAATCTTTCTGTTCAAGCGCCATCTAC”, for which the binding signal is 6.74 RPM ratio (pull-down/input).

With “GATGATTGTTCTCCCAGCTGATGAATTTTCAACTTCGAGTAAACAAATTTTCCTAATCTTTCTGTTCAAGCGCCATCTAC”, the binding signal is 0.307 RPM ratio (pull-down/input).

As to “GATGATTGTTCTCCCAGCTGATGAATTTGGCGGCTCGAGTAAACAAATTTTCCTAATCTTTCTGTTCAAGCGCCATCTAC”, the binding signal was 0.668 RPM ratio (pull-down/input).

For the sequence “GATGATTGTTCTCCCAGCTGATGAATTCCGCACTTCGAGTAAACAAATTTTCCTAATCTTTCTGTTCAAGCGCCATCTAC”, the binding signal was 1.22 RPM ratio (pull-down/input).

“GATGATTGTTCTCCCAGCTGATGAATTACCAGGGTCGAGTAAACAAATTTTCCTAATCTTTCTGTTCAAGCGCCATCTAC”: the binding signal was 0.252 RPM ratio (pull-down/input).

In the case of “GATGATTGTTCTCCCAGCTGATGAATTATTCCCATCGAGTAAACAAATTTTCCTAATCTTTCTGTTCAAGCGCCATCTAC”, the binding signal was 0.334 RPM ratio (pull-down/input).

Take “GATGATTGTTCTCCCAGCTGATGAATTTCTTCACTCGAGTAAACAAATTTTCCTAATCTTTCTGTTCAAGCGCCATCTAC”: the binding signal was 0.269 RPM ratio (pull-down/input).

Take “GATGATTGTTCTCCCAGCTGATGAATTTAATACATCGAGTAAACAAATTTTCCTAATCTTTCTGTTCAAGCGCCATCTAC”: the binding signal was 0.619 RPM ratio (pull-down/input).

Turning to “GATGATTGTTCTCCCAGCTGATGAATTTGCCGCCTCGAGTAAACAAATTTTCCTAATCTTTCTGTTCAAGCGCCATCTAC”, the binding signal is 0.88 RPM ratio (pull-down/input).

“GATGATTGTTCTCCCAGCTGATGAATTAGTAGGGTCGAGTAAACAAATTTTCCTAATCTTTCTGTTCAAGCGCCATCTAC”: the binding signal was 1.4 RPM ratio (pull-down/input).

In the case of “GATGATTGTTCTCCCAGCTGATGAATTGCCTGTGTCGAGTAAACAAATTTTCCTAATCTTTCTGTTCAAGCGCCATCTAC”, the binding signal is 0.881 RPM ratio (pull-down/input).
